Screens from PubChem BioAssay.
Most compounds without a hit are left out; they make up all but 2% or so of the library.
Six1-Eya2 blk – Six1/Eya2 interaction inhibition. activity change, % (test concentration not listed). 360,000 tested, 0.56% active. AlphaScreen GST-Six1/His-Eya2 binding, biochemical; active compounds read low. AID 651725. Q15475+O00167
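AlphaScreen with GST-Six1 and His-Eya2 (5X mix: 250 nM and 500 nM), glutathione donor and nickel acceptor beads; buffer 50 mM Tris pH 8.0, 300 mM NaCl, 1 mM TCEP; 1 h at 37 C in the dark.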
KCNH2 3.1 block – blocks the human KCNH2 3.1 channel isoform | U2OS KCNH2 3.1, thallium flux FluxOr; active compounds read low | activity change, % (tested at about 1.8 µM) | 340,000 tested, 0.95% active | AID 720553;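 active = maximum activity change below -70%; inconclusive = maximum activity change from -70% to -50%; inactive = maximum activity change above -50%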;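 also: thallium influx rate constant from kinetic fluorescence after stimulation buffer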
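Thallium flux via FluxOr fluorescence (Red40 quencher, 45 min loading) in U2OS cells virally expressing the KCNH2 3.1 isoform (1.77 x 10^8 /mL virus, overnight at 37 C). Rate constants from 2-min kinetic reads post-stimulation, normalised to positive and negative controls.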
CtBP-E1A blk – CtBP/E1A binding inhibition | AlphaScreen GST-E1A/His-CtBP binding, 1536-well; active compounds read low | activity change, % (no concentration beside the values) | 340,000 tested, 0.49% active
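Steps: dispense buffer (Tris pH 8.0, NaCl 300 mM, TCEP 1 mM, BSA, Tween 20); add 5X protein mix (GST-E1A, His-CtBP, 125 nM each); pin 23 nL compound; 2 h at 37 °C, dark; add 5X beads (50 ug/mL); 1 h; read.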
KCNH2 WT inh – inhibitors of human wildtype KCNH2 potassium channel; Q12809; AID 720551; U2OS, BacMam KCNH2, thallium flux FluxOr; active compounds read low; 340,000 tested, 0.37% active; activity change, % at 1.84 µM;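 active = maximum activity change below -70%; inconclusive = maximum activity change between -70% and -50%; inactive = maximum activity change above -50%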
Target sequence (Q12809 whole entry, looked up): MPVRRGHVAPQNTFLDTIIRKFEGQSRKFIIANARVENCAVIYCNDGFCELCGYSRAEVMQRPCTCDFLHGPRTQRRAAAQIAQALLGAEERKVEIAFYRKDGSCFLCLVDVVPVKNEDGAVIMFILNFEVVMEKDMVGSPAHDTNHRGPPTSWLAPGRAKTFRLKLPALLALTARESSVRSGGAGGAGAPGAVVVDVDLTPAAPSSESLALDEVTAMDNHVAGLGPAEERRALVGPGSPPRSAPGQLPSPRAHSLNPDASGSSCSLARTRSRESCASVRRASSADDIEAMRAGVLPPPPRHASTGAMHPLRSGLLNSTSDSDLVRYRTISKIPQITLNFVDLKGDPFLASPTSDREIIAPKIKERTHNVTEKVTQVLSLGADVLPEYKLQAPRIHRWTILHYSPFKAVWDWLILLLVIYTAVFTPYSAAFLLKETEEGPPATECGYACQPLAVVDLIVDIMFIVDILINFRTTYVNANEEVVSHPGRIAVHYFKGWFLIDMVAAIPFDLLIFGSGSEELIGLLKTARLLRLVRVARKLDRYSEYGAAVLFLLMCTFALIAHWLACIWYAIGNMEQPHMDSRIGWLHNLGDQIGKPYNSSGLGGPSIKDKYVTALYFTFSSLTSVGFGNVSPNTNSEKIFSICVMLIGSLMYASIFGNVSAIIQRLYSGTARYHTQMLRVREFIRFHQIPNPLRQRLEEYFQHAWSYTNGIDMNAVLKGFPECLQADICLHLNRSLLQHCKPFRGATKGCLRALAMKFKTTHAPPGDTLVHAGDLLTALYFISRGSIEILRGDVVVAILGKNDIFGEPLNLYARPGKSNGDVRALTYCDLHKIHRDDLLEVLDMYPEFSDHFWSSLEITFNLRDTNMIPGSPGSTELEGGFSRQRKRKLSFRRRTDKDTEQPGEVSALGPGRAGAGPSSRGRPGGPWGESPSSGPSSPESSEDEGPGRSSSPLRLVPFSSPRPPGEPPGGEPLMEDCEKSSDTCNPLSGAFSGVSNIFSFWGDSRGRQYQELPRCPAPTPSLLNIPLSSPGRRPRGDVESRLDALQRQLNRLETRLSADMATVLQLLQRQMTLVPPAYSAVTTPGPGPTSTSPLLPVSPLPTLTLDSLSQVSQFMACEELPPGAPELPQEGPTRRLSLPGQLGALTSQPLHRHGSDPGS
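U2OS cells were transduced with wild-type KCNH2 virus (2.03 x 10^8 / mL) for 4 h at room temperature, then cultured overnight at 37 C. Thallium flux was read with FluxOr dye. Rate constants were normalized to DMSO controls.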
JMJD2E inh – JMJD2E (human) inhibition. B2RXH2. JMJD2E catalytic domain, FDH-coupled NADH fluorescence (FDH is formaldehyde dehydrogenase). Potency, µM (series often up to 57.1 µM), actives largely listed as inhibitors. 230,000 tested, 1.6% active. AID 2147; active = well fitted inhibition curve with a large enough effect, not every such curve was filed as active; inconclusive = small, poorly fitted or top-dose-only effect, or another doubt; inactive = no such curve, though single readings can be large or run the other way; also: nearly all actives have a fitted effect of over 50% in size
Numbers stand for hits; 0 = inactive; ? = inconclusive; - = no result shown. Rule as the data show it, unless noted: active = activity change below about -65%; inconclusive = mostly about -30% to -63%; inactive = weaker than that.

SMILES | Six1-Eya2 blk | KCNH2 3.1 block | CtBP-E1A blk | KCNH2 WT inh | JMJD2E inh
CC(=O)NS(=O)(=O)c1ccc(NC(=O)c2ccc3c(c2)OCO3)cc1 | 0 | 0 | 0 | 0 | -
CCN(CC)c1ccc(/C=C/C(=O)c2ccc(Br)cc2)cc1 | 0 | ? | 0 | -167 | 0
CCN(CC)C(=O)CCc1nnc(CCc2c[nH]c3ccccc23)o1 | 0 | 0 | 0 | 0 | 0
C=CCn1c(COc2ccc(Cl)cc2)nnc1SCC(=O)N/N=C/c1ccccc1 | 0 | 0 | 0 | 0 | 0
O=C(CSc1ccccn1)N/N=C/c1cc([N+](=O)[O-])ccc1O | -88 | 0 | - | 0 | 13µM
O=C(Cn1nnc2ccccc21)c1cccc([N+](=O)[O-])c1 | 0 | 0 | 0 | 0 | 0
COc1ccccc1C1CCN(Cc2ccc(C)cc2)CC1 | 0 | -84 | 0 | 0 | -
O=C(CCN1CCN(CCO)CC1)Nc1ccc(OCc2ccccc2)cc1 | 0 | 0 | 0 | 0 | 0
COC(=O)C(C)N1C(=O)S/C(=C\c2ccc(-c3ccc(C(=O)O)cc3C)o2)C1=O (stereo not given) | 0 | 0 | - | 0 | -
CCN(CC)S(=O)(=O)c1ccc(C(=O)Nc2ccc(OCC(=O)N3CCOCC3)cc2)cc1 | 0 | 0 | 0 | 0 | 0
COc1cc(CN2CCN(C(c3ccccc3)c3ccccc3)CC2)cc(OC)c1OC | 0 | ? | - | 0 | -
C=CCn1cc(C(=O)c2cc(Br)ccc2O)cc(C#N)c1=O | 0 | 0 | 0 | 0 | 0
CCC1(C)Cc2[nH]c(=O)c(C#N)cc2CO1 (stereo not given) | 0 | 0 | 0 | 0 | ?
Cc1ccc(NC(=O)/C(=C\c2cccc([N+](=O)[O-])c2)NC(=O)c2cccs2)cc1 | 0 | -84 | 0 | 0 | 0
COC(=O)CCCC1=CC2=C(c3ccccc3)C(=O)C(C)(OC(=O)C3CCCC3)C(=O)C2=CN1CCCOC(C)C (stereo not given) | - | - | - | - | 3.5µM
CC(C)CCOC(=O)/C(=C/c1ccco1)NC(=O)/C=C/c1ccccc1 | 0 | 0 | 0 | 0 | 0
CCOC(=O)N1CCC(NC(=O)CSc2cc(=O)n(CC)c3ccccc23)CC1 | 0 | 0 | 0 | 0 | ?
CN(O)/C=c1/ccc2c(n1)C(=O)C=CC=2 | -92.5 | 0 | -96.4 | 0 | 0
Cc1cccc(Nc2ncccc2C(=O)NCc2cccs2)c1C | 0 | -73.0 | 0 | 0 | 0
N#Cc1ccc(CSc2nnc(-c3cccs3)n2-c2ccccc2)cc1 | 0 | 0 | 0 | 0 | 0
Cc1cccc(NC(=S)NC2CCCC2)n1 | 0 | 0 | - | - | 0
Cc1c(-c2ccccc2)sc2nc[nH]c(=S)c12 | 0 | -82.5 | 0 | -116.0 | 0
O=C(Nc1ccccc1N1CCOCC1)c1ccc(Cl)nc1 | 0 | -105.2 | 0 | 0 | ?
CSc1nc(NCCOCCO)c2sc3nc(-c4ccco4)c4c(c3c2n1)CCC4 | ? | 0 | 0 | 0 | ?
Cc1ccc(C)c(Nc2nc3c(S(=O)(=O)c4ccccc4)nnn3c3ccccc23)c1 | 0 | -71.6 | 0 | 0 | ?
SMILES | Six1-Eya2 blk | KCNH2 3.1 block | CtBP-E1A blk | KCNH2 WT inh | JMJD2E inh
COC(=O)Cn1ccc(N(C)C)c(C#N)c1=O | 0 | 0 | 0 | 0 | 0
O=C(CSc1ccccn1)N/N=C/c1ccccc1[N+](=O)[O-] | 0 | 0 | 0 | 0 | 0
Oc1c(Cl)cc(Cl)cc1C=Nc1ccc2c(c1)OCCO2 | 0 | 0 | 0 | 0 | 0
O=C(Cn1cncn1)N/N=C/c1cc([N+](=O)[O-])ccc1O | -91 | 0 | - | -104 | 25µM
CC(=O)Nc1sc2c(c1CN1CCCC1)CCCC2 | 0 | 0 | 0 | 0 | 0
Cc1ccc2c(CN3CCN(Cc4ccccc4)CC3)cc(=O)oc2c1 | 0 | -107.7 | 0 | -86.2 | -
CC(/C=C/c1ccco1)=N\NC(=O)CNc1cccc(C)c1 | 0 | -79.8 | 0 | 0 | 0
Cc1sc(NC(=O)c2ccco2)c(C(c2cccnc2)N2CCN(c3ccc(F)cc3)CC2)c1C (stereo not given) | 0 | 0 | 0 | 0 | ?
CN(Cc1ccccc1)c1ncnc2sccc12 | 0 | 0 | 0 | -124 | -
Cc1c(CC(=O)O)c(=O)oc2cc3occ(-c4ccccc4)c3cc12 | 0 | 0 | 0 | 0 | -
O=C(CN1CCN(c2ccc(O)cc2)CC1)NC(c1ccccc1)c1ccccc1 | 0 | 0 | 0 | 0 | 0
COc1cccc(NC(=S)NNC(=O)C(C)n2nc(C)c([N+](=O)[O-])c2C)c1 (stereo not given) | 0 | 0 | 0 | 0 | 0
O=C(Nc1ccc2c(c1)nc1n2CCN(Cc2ccccc2)C1)c1cccs1 | -79.6 | 0 | -87.2 | 0 | ?
Nc1c(O)ccc2c1C(=O)c1ccccc1C2=O | -74.3 | 0 | ? | 0 | 0
CCOc1ccccc1N1CCN(CC(=O)Nc2ncc(C)s2)CC1 | 0 | 0 | 0 | 0 | -
CCCC1Cc2[nH]c(=O)c(C#N)cc2CO1 (stereo not given) | 0 | 0 | -69.7 | 0 | ?
COc1ccc(CN2CCC(C(=O)Nc3ccc(Oc4cccnc4)cc3)CC2)c(C)c1C | 0 | -74.3 | - | 0 | -
CCN(CCO)c1nc(SC)nc2c1sc1nc(-c3ccco3)c3c(c12)CCC3 | 0 | 0 | 0 | 0 | 3.5µM
COc1ccc2[nH]c3c(N4CCN(Cc5ccc6c(c5)OCO6)CC4)ncnc3c2c1 | -65 | 0 | ? | 0 | ?
COc1cccc(O)c1CN1CCC(C(=O)Nc2ccc(-c3cccc(C)c3)cc2)CC1 | 0 | -99.2 | 0 | 0 | -
CCC(C)NS(=O)(=O)c1ccc(OCC(=O)Nc2ccc3c(c2)OCO3)cc1 (stereo not given) | 0 | 0 | 0 | 0 | 0
Cc1ccc(C(=O)N2CCN(CCNC(=O)C(=O)Nc3ccc(Cl)cc3)CC2)cc1 | 0 | -86.9 | 0 | 0 | -
COc1ccc(S(=O)(=O)N2CCN(Cc3ccco3)CC2)cc1 | 0 | 0 | 0 | 0 | -
Cc1ccc(Nc2c([N+](=O)[O-])c(=O)oc3ccccc23)cc1C | 0 | -75 | 0 | 0 | 0
CCc1ccccc1NC(=O)Cn1nc(C(F)(F)F)cc1C1CC1 | 0 | -78.1 | 0 | 0 | 0
SMILES | Six1-Eya2 blk | KCNH2 3.1 block | CtBP-E1A blk | KCNH2 WT inh | JMJD2E inh
CC(=O)c1cccc(-c2ccnc3c2CC(C(=O)Nc2ccc4c(c2)OCO4)O3)c1 (stereo not given) | 0 | - | 0 | - | -
CC(C)CC1=NC(C(F)(F)F)(C(F)(F)F)c2c(n(CC(C)C)c(=O)[nH]c2=O)N1 | 0 | 0 | 0 | 0 | 0
CN(/N=C/c1cc(Cl)cc(Cl)c1O)C(=S)NC(C)(C)C | 0 | 0 | - | 0 | 32µM
O=S(=O)(Nc1cccc(F)c1)c1ccc(S(=O)(=O)N2CCOCC2)cc1 | 0 | -74 | 0 | 0 | -
NC(=O)c1c(NC(=O)c2ccc(N3C(=O)CCC3=O)cc2)sc2c1CCCC2 | -68 | 0 | - | 0 | -
O=C1C=C(c2ccc3ccccc3c2)C[C@@H](c2ccc(F)cc2)C1 | 0 | -85.8 | 0 | 0 | -
CCOc1ccccc1-n1c(SCC(N)=O)nnc1-c1ccc(O)cc1 | -89.7 | 0 | -90.4 | 0 | 0
